# Active and inactive are the calls of the source. How the source made its calls: active means hit-call score of the fitted dose curve at least 0.9, where 1 is the maximum; inactive means score below 0.9.
# Key:
# [1] = CEETOX_H295R_CORTISOL: CeeTox H295R High-throughput Steroidogenesis Assay for Cortisol (AID 2283438); conditions: actives raise or lower the signal;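 further: cortisol secreted into medium quantified by LC-MS/MS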
# Summary of the method: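 Cortisol measured by HPLC-MS/MS after MTBE extraction of medium from H295R cells exposed 48 h to chemical (0.1% DMSO), following 48 h prestimulation with 10 uM forskolin. Viability assessed by MTT in the same wells.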
# [2] = CEETOX_H295R_DOC: CeeTox H295R High-throughput Steroidogenesis Assay for DOC (AID 2283439); conditions: actives raise or lower the signal
# Summary of the method: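 11-Deoxycorticosterone quantified in medium by MTBE extraction and HPLC-MS/MS after 48 h chemical exposure (0.1% DMSO) of forskolin-primed (10 uM, 48 h) H295R cells. Same-well MTT viability; data fitted bidirectionally against DMSO.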
# [3] = CEETOX_H295R_ESTRADIOL: CeeTox H295R High-throughput Steroidogenesis Assay for Estradiol (AID 2283440); conditions: actives raise or lower the signal;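 further: estradiol secreted into medium quantified by LC-MS/MS after dansyl derivatisation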
# Summary of the method: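 H295R cells pre-stimulated 48 h with 10 uM forskolin, then exposed 48 h to chemical in 0.1% DMSO. Medium estradiol quantified by MTBE extraction, dansyl derivatisation and HPLC-MS/MS; bidirectional fit versus DMSO; MTT viability required >/=70%.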
# [4] = CEETOX_H295R_PROG: CeeTox H295R High-throughput Steroidogenesis Assay for Progesterone (PROG) (AID 2283442); conditions: actives raise or lower the signal;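 on AC50: human H295R adrenal cells primed with 10 µM forskolin before dosing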
# Summary of the method: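 H295R adrenal cells prestimulated 48 h with 10 uM forskolin, then exposed 48 h to test chemical in 0.1% DMSO. Progesterone in medium quantified by HPLC-MS/MS after MTBE extraction; viability checked by MTT in same wells.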
# [5] = read-out: Tumor necrosis factor receptor superfamily member 6 (Homo sapiens) (UniProt P25445); test: LTEA_HepaRG_FAS: Life Technologies and Expression Analysis (LTEA) Assay for Fas cell surface death receptor (FAS) using HepaRG (AID 2283447); conditions: mRNA level, 48 h; actives raise or lower the signal
# Summary of the method: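 FAS transcript level was measured by TaqMan qRT-PCR against three housekeeping genes after 48 h chemical exposure. Cells were HepaRG, 0.5% DMSO vehicle, with a top concentration of 100 uM and half-log dilutions over eight points, in duplicate.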
# [6] = read-out: Cyclin D2 (CCND2), CCND2 (gene 894); test: LTEA_HepaRG_CCND2: Life Technologies and Expression Analysis (LTEA) Assay for Cyclin D2 (CCND2) using HepaRG (AID 2283449); conditions: mRNA level, 48 h; actives raise or lower the signal
# Summary of the method: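 CCND2 transcript levels, quantified by qRT-PCR and normalised to three housekeeping genes, were fitted bidirectionally against 0.5% DMSO. HepaRG cultures were dosed 48 h in duplicate with an 8-point half-log series up to 100 uM.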
# [7] = read-out: Cyclin D1 (CCND1), CCND1 (gene 595); test: LTEA_HepaRG_CCND1: Life Technologies and Expression Analysis (LTEA) Assay for Cyclin D1 (CCND1) using HepaRG (AID 2283451); conditions: mRNA level, 48 h; actives raise or lower the signal;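 on AC50: differentiated human HepaRG liver cells in serum-free induction medium; TaqMan qRT-PCR transcript level normalised to ACTB GAPDH and POLR2A housekeeping genes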
# Summary of the method: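 Differentiated HepaRG cells exposed 48 h in serum-free induction medium to eight half-log concentrations from 100 uM top, 0.5% DMSO, duplicates. CCND1 mRNA measured by Fluidigm TaqMan qRT-PCR, normalised to ACTB, GAPDH, POLR2A; bidirectional fit.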
# [8] = read-out: catalase (CAT), CAT (gene 847); test: LTEA_HepaRG_CAT: Life Technologies and Expression Analysis (LTEA) Assay for catalase (CAT) using HepaRG (AID 2283452); conditions: mRNA level, 48 h; actives raise or lower the signal;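 on AC50: TaqMan qRT-PCR signal normalized to ACTB GAPDH and POLR2A housekeeping genes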
# Summary of the method: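 Expression of CAT was quantified by TaqMan qRT-PCR with ACTB/GAPDH/POLR2A normalization after 48 h chemical exposure of HepaRG. Eight-point half-log series, top 100 uM, in 0.5% DMSO; gain or loss fitted against vehicle.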
# [9] = read-out: Fatty acid synthase (Homo sapiens) (UniProt P49327); test: LTEA_HepaRG_FASN: Life Technologies and Expression Analysis (LTEA) Assay for Fatty Acid Synthase (FASN) using HepaRG (AID 2283448); conditions: mRNA level, 48 h; actives raise or lower the signal;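 on AC50: differentiated human HepaRG liver cells in serum-free induction medium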
# Summary of the method: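 FASN transcript measured by TaqMan qRT-PCR, normalised to three housekeeping genes, after 48 h chemical exposure of HepaRG cells. Eight-point half-log series from 100 uM in 0.5% DMSO, duplicates; gain or loss fitted against vehicle.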
# [10] = read-out: Cyclin Dependent Kinase Inhibitor 1A (CDKN1A), CDKN1A (gene 1026); test: LTEA_HepaRG_CDKN1A: Life Technologies and Expression Analysis (LTEA) Assay for Cyclin Dependent Kinase Inhibitor 1A (CDKN1A) using HepaRG (AID 2283450); conditions: mRNA level, 48 h; actives raise or lower the signal
# Summary of the method: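 Differentiated HepaRG cells in serum-free induction medium, exposed 48 h in duplicate to eight half-log concentrations up to 100 uM in 0.5% DMSO. mRNA measured by TaqMan qRT-PCR, normalized to ACTB, GAPDH, POLR2A; bidirectional fit versus DMSO.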
# Fatty acid synthase (Homo sapiens), sequence (P49327 whole entry, looked up): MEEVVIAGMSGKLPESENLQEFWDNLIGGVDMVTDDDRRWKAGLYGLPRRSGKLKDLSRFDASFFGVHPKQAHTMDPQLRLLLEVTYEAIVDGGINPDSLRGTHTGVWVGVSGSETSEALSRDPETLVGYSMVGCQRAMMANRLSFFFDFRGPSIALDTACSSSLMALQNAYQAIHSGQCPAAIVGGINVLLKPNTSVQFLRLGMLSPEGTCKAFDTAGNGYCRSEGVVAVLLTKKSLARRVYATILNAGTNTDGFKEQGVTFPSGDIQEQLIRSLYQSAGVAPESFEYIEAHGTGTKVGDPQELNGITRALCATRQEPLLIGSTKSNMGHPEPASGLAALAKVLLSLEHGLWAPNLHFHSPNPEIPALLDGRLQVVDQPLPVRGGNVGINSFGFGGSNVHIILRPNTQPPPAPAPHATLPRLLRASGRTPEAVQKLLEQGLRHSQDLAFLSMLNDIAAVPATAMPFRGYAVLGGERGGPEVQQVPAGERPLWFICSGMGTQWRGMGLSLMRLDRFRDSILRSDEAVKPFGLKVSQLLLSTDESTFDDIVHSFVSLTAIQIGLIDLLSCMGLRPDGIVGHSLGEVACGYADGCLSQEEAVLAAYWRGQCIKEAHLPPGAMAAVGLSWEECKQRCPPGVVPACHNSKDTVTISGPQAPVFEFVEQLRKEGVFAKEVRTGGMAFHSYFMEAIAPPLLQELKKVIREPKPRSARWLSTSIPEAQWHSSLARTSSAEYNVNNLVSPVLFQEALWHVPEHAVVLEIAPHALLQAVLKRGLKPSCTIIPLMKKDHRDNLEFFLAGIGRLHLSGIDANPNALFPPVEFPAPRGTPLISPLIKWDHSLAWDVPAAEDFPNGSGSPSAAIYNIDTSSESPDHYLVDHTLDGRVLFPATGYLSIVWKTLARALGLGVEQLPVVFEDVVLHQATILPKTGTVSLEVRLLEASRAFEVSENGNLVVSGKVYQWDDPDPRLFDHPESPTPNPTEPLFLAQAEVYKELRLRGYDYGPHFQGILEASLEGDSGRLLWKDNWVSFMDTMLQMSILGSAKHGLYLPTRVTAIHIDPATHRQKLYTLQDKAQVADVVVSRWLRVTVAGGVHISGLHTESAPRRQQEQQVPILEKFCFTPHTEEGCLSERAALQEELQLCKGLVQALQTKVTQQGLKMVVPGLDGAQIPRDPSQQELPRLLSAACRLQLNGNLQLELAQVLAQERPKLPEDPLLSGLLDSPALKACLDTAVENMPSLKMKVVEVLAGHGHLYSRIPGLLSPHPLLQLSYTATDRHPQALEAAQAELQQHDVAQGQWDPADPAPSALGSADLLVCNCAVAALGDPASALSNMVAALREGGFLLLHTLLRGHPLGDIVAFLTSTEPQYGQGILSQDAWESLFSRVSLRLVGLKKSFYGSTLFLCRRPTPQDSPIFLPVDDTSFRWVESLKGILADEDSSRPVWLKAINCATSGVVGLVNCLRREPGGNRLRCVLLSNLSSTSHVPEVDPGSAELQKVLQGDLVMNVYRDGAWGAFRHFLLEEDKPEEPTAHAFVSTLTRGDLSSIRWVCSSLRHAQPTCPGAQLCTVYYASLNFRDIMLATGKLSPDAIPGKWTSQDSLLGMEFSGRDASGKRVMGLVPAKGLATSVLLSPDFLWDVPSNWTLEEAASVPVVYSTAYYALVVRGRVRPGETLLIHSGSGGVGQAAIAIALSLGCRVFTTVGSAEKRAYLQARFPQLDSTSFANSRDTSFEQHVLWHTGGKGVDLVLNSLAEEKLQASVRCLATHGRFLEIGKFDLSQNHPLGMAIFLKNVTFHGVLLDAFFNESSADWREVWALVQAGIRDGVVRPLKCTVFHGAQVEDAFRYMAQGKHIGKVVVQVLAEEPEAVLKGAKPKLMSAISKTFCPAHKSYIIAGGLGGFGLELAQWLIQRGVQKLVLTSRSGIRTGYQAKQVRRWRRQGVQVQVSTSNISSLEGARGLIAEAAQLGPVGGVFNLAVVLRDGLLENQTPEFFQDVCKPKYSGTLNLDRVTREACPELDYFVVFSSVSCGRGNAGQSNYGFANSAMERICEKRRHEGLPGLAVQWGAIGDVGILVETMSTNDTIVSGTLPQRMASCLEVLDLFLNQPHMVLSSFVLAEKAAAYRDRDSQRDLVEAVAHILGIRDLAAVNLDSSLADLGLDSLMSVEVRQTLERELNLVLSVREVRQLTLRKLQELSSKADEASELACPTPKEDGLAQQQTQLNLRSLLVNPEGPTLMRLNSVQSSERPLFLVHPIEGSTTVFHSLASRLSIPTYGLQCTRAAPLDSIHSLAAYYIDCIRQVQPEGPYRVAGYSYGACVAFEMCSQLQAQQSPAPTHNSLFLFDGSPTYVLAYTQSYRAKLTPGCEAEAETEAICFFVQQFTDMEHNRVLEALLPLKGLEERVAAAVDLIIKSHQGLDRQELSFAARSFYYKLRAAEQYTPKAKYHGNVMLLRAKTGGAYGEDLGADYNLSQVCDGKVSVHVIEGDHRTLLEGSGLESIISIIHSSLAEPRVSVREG
compound,measurement,setting,value
CCCCC(CC)CN1C(=O)C2C3C=CC(C3)C2C1=O (configuration not stated),outcome,[1],inactive
same,outcome,[2],inactive
same,outcome,[3],inactive
same,outcome,[4],inactive
same,outcome,[5],inactive
same,outcome,[6],inactive
same,outcome,[7],inactive
same,AC50,[8],77.2 µM (active)
CC(=O)[C@H]1CC[C@H]2[C@@H]3CCC4=CC(=O)CC[C@]4(C)[C@H]3CC[C@]12C,outcome,[3],inactive
same,AC50,[4],5 µM (active)
same,AC50,[5],60.6 µM (active)
same,outcome,[6],inactive
same,outcome,[7],inactive
same,AC50,[8],50 µM (active)
CCCCCOC(=O)COc1cc(N2C(=O)C3=C(CCCC3)C2=O)c(F)cc1Cl,outcome,[1],inactive
same,outcome,[2],inactive
same,outcome,[3],inactive
same,outcome,[4],inactive
same,outcome,[5],inactive
same,outcome,[9],inactive
same,outcome,[6],inactive
same,outcome,[7],inactive
same,outcome,[8],inactive
c1ccc2[nH]c(-c3cscn3)nc2c1,outcome,[1],inactive
same,outcome,[2],inactive
same,outcome,[3],inactive
same,AC50,[4],59 µM (active)
same,outcome,[5],inactive
same,outcome,[9],inactive
same,outcome,[6],inactive
same,outcome,[7],inactive
same,outcome,[8],inactive
CN(C)C(=O)Nc1ccc(Cl)c(Cl)c1,outcome,[1],inactive
same,outcome,[2],inactive
same,outcome,[4],inactive
same,outcome,[5],inactive
same,AC50,[9],20.3 µM (active)
same,outcome,[6],inactive
same,outcome,[10],inactive
same,AC50,[7],50 µM (active)
same,outcome,[8],inactive
CCN(Cc1c(F)cccc1Cl)c1c([N+](=O)[O-])cc(C(F)(F)F)cc1[N+](=O)[O-],outcome,[3],inactive
same,outcome,[4],inactive
same,outcome,[5],inactive
same,outcome,[6],inactive
same,outcome,[7],inactive
same,outcome,[8],inactive
C#C[C@]1(O)CC[C@H]2[C@@H]3CCC4=CC(=O)CC[C@@H]4[C@H]3CC[C@@]21CC,AC50,[1],2.4 µM (active)
same,outcome,[2],inactive
same,outcome,[4],inactive
same,outcome,[5],inactive
same,outcome,[9],inactive
same,outcome,[6],inactive
same,outcome,[7],inactive
same,outcome,[8],inactive
CCOC(=O)C(C)Oc1ccc(Oc2cnc3cc(Cl)ccc3n2)cc1 (configuration not stated),outcome,[1],inactive
same,outcome,[2],inactive
same,outcome,[4],inactive
same,outcome,[5],inactive
same,outcome,[6],inactive
same,outcome,[7],inactive
same,outcome,[8],inactive
CCCCOC(=O)[C@@H](C)Oc1ccc(Oc2ccc(C(F)(F)F)cn2)cc1,outcome,[1],inactive
same,outcome,[2],inactive
same,outcome,[3],inactive
same,outcome,[4],inactive
same,outcome,[5],inactive
same,outcome,[6],inactive
same,outcome,[7],inactive
same,outcome,[8],inactive
C=CCOC(Cn1ccnc1)c1ccc(Cl)cc1Cl (configuration not stated),AC50,[1],0.159 µM (active)
same,outcome,[2],inactive
same,AC50,[4],0.296 µM (active)
same,AC50,[5],68.9 µM (active)
same,AC50,[9],38.3 µM (active)
same,outcome,[6],inactive
same,AC50,[7],90.5 µM (active)
same,AC50,[8],33.5 µM (active)
C#CCOC(=O)[C@@H](C)Oc1ccc(Oc2ncc(Cl)cc2F)cc1,outcome,[1],inactive
same,AC50,[2],6.87 µM (active)
same,outcome,[3],inactive
same,AC50,[4],9.01 µM (active)
same,outcome,[5],inactive
same,outcome,[7],inactive
same,outcome,[8],inactive
CC1(C)C(C=C(Cl)Cl)C1C(=O)OCc1cccc(Oc2ccccc2)c1 (configuration not stated),outcome,[1],inactive
same,outcome,[2],inactive
same,AC50,[4],11.5 µM (active)
same,outcome,[5],inactive
same,outcome,[9],inactive
same,outcome,[6],inactive
same,outcome,[7],inactive
same,outcome,[8],inactive
CC(C)(c1ccc(O)cc1)c1ccc(O)cc1,outcome,[3],inactive
same,outcome,[4],inactive
same,outcome,[5],inactive
same,outcome,[6],inactive
same,outcome,[7],inactive
same,outcome,[8],inactive
CCCN(CCC)C(=O)SCC,outcome,[1],inactive
same,outcome,[2],inactive
same,outcome,[3],inactive
same,outcome,[4],inactive
same,outcome,[5],inactive
same,outcome,[6],inactive
same,outcome,[10],inactive
same,outcome,[7],inactive
same,outcome,[8],inactive
CSC(=O)c1cccc2nnsc12,outcome,[1],inactive
same,outcome,[2],inactive
same,outcome,[4],inactive
same,outcome,[5],inactive
same,outcome,[6],inactive
same,outcome,[7],inactive
same,outcome,[8],inactive
CC(C)(C)[C@@H](O)[C@@H](Cc1ccc(Cl)cc1)n1cncn1,AC50,[1],5 µM (active)
same,outcome,[2],inactive
same,outcome,[4],inactive
same,outcome,[5],inactive
same,outcome,[6],inactive
same,outcome,[7],inactive
same,outcome,[8],inactive
O=C(Nc1ccc([N+](=O)[O-])cc1Cl)c1cc(Cl)ccc1O,outcome,[1],inactive
same,outcome,[2],inactive
same,outcome,[3],inactive
same,outcome,[4],inactive
same,AC50,[5],3.08 µM (active)
same,outcome,[6],inactive
same,outcome,[10],inactive
same,AC50,[7],3.16 µM (active)
same,AC50,[8],2.85 µM (active)
CC(=O)S[C@@H]1CC2=CC(=O)CC[C@]2(C)[C@H]2CC[C@@]3(C)[C@@H](CC[C@@]34CCC(=O)O4)[C@H]12,AC50,[1],1.83 µM (active)
same,outcome,[2],inactive
same,outcome,[3],inactive
same,outcome,[4],inactive
same,outcome,[5],inactive
same,outcome,[6],inactive
same,outcome,[7],inactive
same,AC50,[8],60.7 µM (active)
S=C([S-])NCCNC(=S)[S-].[Mn+2],outcome,[1],inactive
same,outcome,[2],inactive
same,outcome,[4],inactive
same,AC50,[5],5.41 µM (active)
same,outcome,[6],inactive
same,AC50,[7],0.485 µM (active)
same,AC50,[8],2.97 µM (active)
CCCCOCCOCCOCc1cc2c(cc1CCC)OCO2,outcome,[4],inactive
same,outcome,[5],inactive
same,outcome,[9],inactive
same,outcome,[6],inactive
same,outcome,[7],inactive
same,outcome,[8],inactive
